Hit rate of the full screen: of about 1,500 compounds, about 390 (26%) were called active. No rule for the calls is given here. These entries were drawn from the full list. Entries with a potency or affinity are not part of this list.
target: Histone-lysine N-methyltransferase NSD2 (Homo sapiens) (UniProt O96028); assay: blockers of NSD2 H4 peptide methylation – biochemical, AlphaScreen, cherry-picked samples, dose response (AID 1053173); settings: 120 min; series mostly up to 10 µM; activity change, negative = inhibition: at the top concentration;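 also: 0% = neutral control wells and -100% = positive control wells on each plate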
Sequence (O96028 whole entry, looked up): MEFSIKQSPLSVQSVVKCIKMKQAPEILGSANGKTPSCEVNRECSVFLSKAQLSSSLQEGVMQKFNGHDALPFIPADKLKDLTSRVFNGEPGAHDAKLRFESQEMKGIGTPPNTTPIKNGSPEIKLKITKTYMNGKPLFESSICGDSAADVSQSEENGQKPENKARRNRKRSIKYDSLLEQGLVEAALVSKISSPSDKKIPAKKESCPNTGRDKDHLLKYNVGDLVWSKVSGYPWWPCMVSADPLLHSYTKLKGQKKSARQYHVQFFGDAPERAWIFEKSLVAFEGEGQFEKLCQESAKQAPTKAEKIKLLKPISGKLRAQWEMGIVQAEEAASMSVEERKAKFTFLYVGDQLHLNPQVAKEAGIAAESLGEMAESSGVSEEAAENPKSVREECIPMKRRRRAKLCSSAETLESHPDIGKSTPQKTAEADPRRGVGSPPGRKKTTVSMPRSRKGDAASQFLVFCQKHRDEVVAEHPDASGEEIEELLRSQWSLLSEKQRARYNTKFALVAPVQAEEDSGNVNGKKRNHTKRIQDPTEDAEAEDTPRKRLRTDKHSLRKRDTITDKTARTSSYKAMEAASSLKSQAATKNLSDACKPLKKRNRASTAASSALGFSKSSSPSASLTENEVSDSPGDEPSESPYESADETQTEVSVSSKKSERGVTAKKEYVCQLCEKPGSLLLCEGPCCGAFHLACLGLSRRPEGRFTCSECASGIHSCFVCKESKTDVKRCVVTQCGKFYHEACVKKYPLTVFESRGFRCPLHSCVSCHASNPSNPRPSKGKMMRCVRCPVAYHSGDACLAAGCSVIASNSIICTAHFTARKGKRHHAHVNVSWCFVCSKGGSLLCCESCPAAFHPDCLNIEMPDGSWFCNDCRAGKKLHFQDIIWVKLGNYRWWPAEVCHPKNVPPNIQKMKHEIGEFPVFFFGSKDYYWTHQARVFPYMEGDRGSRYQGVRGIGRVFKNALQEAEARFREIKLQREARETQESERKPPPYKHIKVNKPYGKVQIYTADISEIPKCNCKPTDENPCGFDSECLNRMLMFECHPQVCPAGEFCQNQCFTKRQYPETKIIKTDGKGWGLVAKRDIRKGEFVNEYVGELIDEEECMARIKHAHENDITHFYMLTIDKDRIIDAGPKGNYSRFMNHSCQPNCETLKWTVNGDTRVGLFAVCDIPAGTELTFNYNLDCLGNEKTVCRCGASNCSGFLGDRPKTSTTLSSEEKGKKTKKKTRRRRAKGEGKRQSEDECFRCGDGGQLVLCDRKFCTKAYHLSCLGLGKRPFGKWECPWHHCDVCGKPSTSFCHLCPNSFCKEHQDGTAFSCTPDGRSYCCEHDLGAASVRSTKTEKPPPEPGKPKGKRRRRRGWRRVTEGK

Activity change, negative = inhibition, inactive:
CN1C(=O)C(=O)/C(=C(/O)c2ccccc2)C1c1ccccc1 (stereo unspecified) -2.62%
CCn1c(SC(=O)NC2CCCCC2)nnc1-c1cccs1 6.57%
Cc1cc(C)c(NC(=O)C2CC(=O)N(c3ccc4c(c3)OCCO4)C2)c(C)c1 (stereo unspecified) -2.35%
Cc1cc(C)nc(N2CCC(C(=O)N(C)CCc3ccccc3)CC2)n1 -0.983%
C/[N+]([O-])=C1\Cc2ccccc2C1=O 1.15%
O=C(CN(C(=O)c1csnn1)c1cccc2ccccc12)NCc1ccccc1 1.06%
Cc1cc(C(=O)COC(=O)c2n[nH]c3ccccc23)c(C)n1C -2.21%
O=C(NCCCn1ccnc1)C1CCN(S(=O)(=O)c2ccc(F)cc2)CC1 -3.94%
CC(=O)Nc1ccc(S(=O)(=O)NCCSCc2ccc(Cl)cc2Cl)cc1 0.56%
CC(C)NCC#CCOc1ccc(Cl)cc1 -11.6%
COC(=O)c1ccc(-n2nnnc2SCC(=O)NCc2cccc(C(=O)O)c2)cc1 1.21%
O=C(NCc1ccco1)c1scc2c1OCCO2 -1.63%
CC(C)(C)NC(=O)C(c1ccco1)N(C(=O)Cn1nnc(-c2ccc(F)cc2)n1)c1ccccc1F (stereo unspecified) 3.9%
O=C(c1ccccc1)c1cc2ccccc2oc1=O 0.833%
Cc1cc(=O)oc(C)c1C(=O)OCC(=O)c1ccccc1 1.53%
COc1ccc(N2CCOCC2)c(NC(=O)c2ccc3c(c2)OCO3)c1 -3.97%
CCOc1cc2c(C#N)c(N3CCOCC3)nc(N)c2c(N)n1 -0.342%
CCC1Cc2c(nc(N)c3c(N)nc(N4CCOCC4)c(C#N)c23)O1 (stereo unspecified) -3.29%
CC(C)n1c(NCc2nc3ccccc3n2C)nc2ccccc21 -0.542%
CCc1ccc(N2C(=O)C3C(C2=O)N2CCCN2C3c2ccccc2)cc1 (stereo unspecified) 3.23%
COc1cc(/C=C2\C(=O)ON=C2c2ccccc2)cc(Cl)c1O -10.3%
O=C1C(=Cc2ccco2)CCC1=Cc1ccco1 -10.4%
COc1ccc(CNC(=O)CCCN2C(=O)NC3(CCCC3)C2=O)cc1 4.98%
COc1ccc(NC(=O)Cn2nnc(C(=O)NCCc3ccc(OC)c(OC)c3)c2N)cc1 -1.57%
Cc1ccc(S(=O)(=O)N2CCCCC2CCNC(=O)C(=O)Nc2ccccc2F)cc1 (stereo unspecified) 2.31%
CC(=O)N(C)c1ccc(N=Nc2c(C)[nH]n(C(N)=S)c2=O)cc1 -3.77%
NS(=O)(=O)c1ccc(N/N=C/c2ccncc2)cc1 -3.56%
COC(=O)[C@H](Cc1ccccc1)NC(=O)Nc1ccc(S(N)(=O)=O)cc1 -1.38%
O=C(CSc1nc(SCC(=O)NCc2ccccc2)n(-c2ccccc2)n1)NCc1ccccc1 -1.26%
CCCCNC1=CC(=O)C(=O)c2ccccc21 -12.7%
COc1ccc(C(=O)Nc2c3c(nn2-c2ccc(Cl)cc2)CS(=O)(=O)C3)cc1 -0.12%
